Source: PubChem BioAssay (National Center for Advancing Translational Sciences (NCATS))
VDR inh – blocks the human vitamin D receptor; VDR-SRC2-3 peptide fluorescence polarization, 2 h; Potency, µM, for inactives: max response, negative = inhibition, most hits filed as inhibitors; 0.93% of 400,000 active; also: potency is read from the fitted curve at half-maximal effect; % is scaled to controls: 0 for no effect and ±100 for the full control effect
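After 23 nl compound addition and a short centrifugation, plates sat for 2 hours at ambient temperature; polarization of fluorescence then indicated loss of VDR binding to peptide SRC2-3.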
PI5P4Ka inh – PI5P4K alpha (human) kinase inhibition. P48426. PI5P4Kalpha enzyme, ADP-Glo luminescence, 60 min; active compounds read low. max response, %. 1.2% of 330,000 active; active = max response of -50% or lower; inconclusive = between -30% and -50%; inactive = -30% or higher; also: value at the top dose of about 77 µM; % is scaled to controls: 0 for no effect and ±100 for the full control effect
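Human PI5P4Kalpha with substrate in 0.038 M HEPES pH 7.4, 0.28 mM EGTA, 0.1% CHAPS, 5% DMSO; reaction started with 5 microM ATP (final), 60 min at room temperature. ADP formed read by ADP-Glo luminescence.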
KAT2A inh – inhibitors of human GCN5L2 histone acetyltransferase | Q92830 | GCN5L2 HAT assay, ThioGlo1 CoA-SH fluorescence | Potency, µM (highest dose often 58.9 µM), inactives show at the highest dose activity change, negative = inhibition, hits mostly inhibitors | 0.21% of 390,000 active; also: potency is read from the fitted curve at half-maximal effect; % is scaled to controls: 0 for no effect and ±100 for the full control effect
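Fluorescence readout, Ex340nm/Em540nm: ThioGlo1 (50uM final) reacts with free CoA thiol released as 20nM GCN5L2 acetylates H3(1-25) peptide (75uM) using acetyl-CoA (70uM). Compound and enzyme sat 15 min beforehand; 20 min room-temperature reaction.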
Rango dissoc inh – inhibition of RanGTP-driven Rango-importin beta dissociation; 0.071% of 340,000 active; O95149+P62826; Biochemical FRET Rango-importin beta, RanGTP-induced dissociation; AID 540253; Potency, µM (top dose mostly 46.1 µM), for the others: at the highest dose activity change, negative = inhibition; calls by dose curve; also: potency is read from the fitted curve at half-maximal effect; % of control where 0% means no effect; nearly all actives have a fitted effect of over 45% in size
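FRET read at 45 min, room temperature: inhibitors block the CFP/YFP signal rise when RanGTP (0.6 uM Ran, 2 mM GTP, 0.2 uM RCC1) frees Rango (0.1 uM) from importin beta (0.25 uM). Pre-read after 5 min compound exposure flags interference.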
Rango complex inh – inhibitors of Rango-importin beta complex formation | Rango CFP/YFP FRET sensor + importin beta, 45 min | Potency, µM (top dose mostly 92.2 µM), for the others: at the highest dose inhibition of complex formation | AID 540263 | 0.031% of 340,000 active; calls by dose curve;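 also: potency is read from the fitted curve at half-maximal effect; 0% = DMSO wells and 100% = buffer wells lacking importin beta; nearly all actives have a fitted effect of over 15% in size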
Target sequence (Q14974 whole entry, looked up): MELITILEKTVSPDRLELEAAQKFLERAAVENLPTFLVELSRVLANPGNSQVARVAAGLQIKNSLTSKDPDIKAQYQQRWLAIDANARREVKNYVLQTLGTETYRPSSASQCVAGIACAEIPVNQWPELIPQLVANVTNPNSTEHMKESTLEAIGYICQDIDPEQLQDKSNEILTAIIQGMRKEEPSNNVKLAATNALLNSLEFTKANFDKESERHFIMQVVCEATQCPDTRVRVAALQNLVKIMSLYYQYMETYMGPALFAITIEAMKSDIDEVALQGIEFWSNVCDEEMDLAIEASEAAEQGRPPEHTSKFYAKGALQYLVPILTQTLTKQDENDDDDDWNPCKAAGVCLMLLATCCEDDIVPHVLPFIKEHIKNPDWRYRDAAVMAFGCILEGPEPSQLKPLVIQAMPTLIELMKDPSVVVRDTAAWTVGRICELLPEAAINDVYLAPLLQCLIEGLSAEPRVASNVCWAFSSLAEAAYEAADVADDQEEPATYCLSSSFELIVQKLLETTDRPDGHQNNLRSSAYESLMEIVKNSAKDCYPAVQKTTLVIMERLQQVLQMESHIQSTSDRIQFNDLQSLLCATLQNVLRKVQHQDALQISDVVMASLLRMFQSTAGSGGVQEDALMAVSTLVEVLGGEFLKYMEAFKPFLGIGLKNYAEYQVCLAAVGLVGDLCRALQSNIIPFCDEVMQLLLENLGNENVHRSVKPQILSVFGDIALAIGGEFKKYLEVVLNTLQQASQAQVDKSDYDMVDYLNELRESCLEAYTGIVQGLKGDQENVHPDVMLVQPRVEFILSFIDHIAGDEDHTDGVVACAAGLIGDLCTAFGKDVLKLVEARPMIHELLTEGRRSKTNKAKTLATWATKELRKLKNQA
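FRET biosensor Rango (snurportin 1 IBB between N-terminal EYFP and C-terminal Cerulean), 50 nM in PBS/1 mM DTT/0.02% Tween-20/0.1% BSA, preincubated 5 min RT with compound; 0.125 microM importin beta added, 45 min RT, CFP/YFP FRET ratio read.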
PLK1 PBD block – blocks phosphopeptide binding to human PLK1 polo-box domain; P53350; Plk1 PBD binding of FITC phosphopeptide, fluorescence polarization; Potency, µM, for inactives: max response, negative = inhibition, most hits filed as inhibitors; 2.8% of 360,000 active; also: potency is read from the fitted curve at half-maximal effect; series mostly up to about 57 µM; % is scaled to controls: 0 for no effect and ±100 for the full control effect; nearly all actives have a fitted effect of over 65% in size
* hit, by the source's call; ? = inconclusive; . = no result shown. The list is not random: actives were taken first. Their share in the collection is about 3.6%. Unless noted, calls follow the shape of the dose curve; as a rule, active = well fitted curve in the direction sought with a large enough effect; inconclusive = small, poorly fitted or top-dose-only effect, or another doubt; inactive = no such curve, though single readings can be large; an effect the other way counts as inactive or inconclusive.

SMILES | VDR inh | PI5P4Ka inh | KAT2A inh | Rango dissoc inh | Rango complex inh | PLK1 PBD block
Cn1c(=O)c(C(=O)CN2CCc3ccccc32)c(N)n(Cc2ccccc2)c1=O | ? | -19 | 4% | -6% | -5% | 30µM*
CCOC(=O)C1=C(C)NC(C)=C(C(=O)OCC)C1c1cn(-c2ccccc2)nc1-c1ccco1 | 4% | -3 | -3% | 9% | 2% | -9%
COC(=O)c1ccc(Cn2c(O)c(N=NC(N)=S)c3ccccc32)o1 | -26% | -57* | -4% | -6% | -4% | -14%
CC(C)c1nnc(NC(=O)COc2ccc3c(c2)OCO3)s1 | -10% | 4 | -4% | -16% | 0% | -27%
C=CCOc1cccc(NC(=O)c2ccccc2SC)c1 | -19% | -3 | -8% | 2% | ? | 27µM*
CC1(C)Cc2c(c(-c3ccco3)nc3sc4c(NCC5CCCO5)ncnc4c23)CO1 (stereo unspecified) | 89µM* | -21 | 17% | -4% | -1% | ?
Cc1cc(C)cc(NC(=O)C2CCCN(S(=O)(=O)c3cccc4nsnc34)C2)c1 (stereo unspecified) | -18% | . | -1% | . | . | .
CCN1CCC(N(Cc2cccc(OC)c2)C(=O)Nc2cccc(C)c2C)CC1 | -2% | . | -2% | . | . | .
N#CC1=C(SCC(=O)Nc2ccccc2)NC(=O)CC1c1ccco1 (stereo unspecified) | -11% | . | . | 4% | 7% | -13%
COc1ccc(NC(=S)NNS(=O)(=O)c2ccc3ccccc3c2)c(OC)c1 | ? | ? | -7% | -5% | -2% | 30µM*
O=C(NCC1CCCO1)c1cccc(N2CCCC2=O)c1 (stereo unspecified) | 0% | -2 | -3% | 1% | 4% | -6%
Cc1ccc(NC(=O)C2CCN(C(=O)c3cnn(-c4ccccc4)c3-n3cccc3)CC2)cc1C | 4% | . | -5% | . | . | .
CCCN(C(=O)CCc1nc(-c2ccc(C)cc2)no1)c1ccc(OCC)cc1 | -13% | . | -3% | . | . | .
COc1ccccc1-n1ccnc1SCC(=O)NCc1ccco1 | ? | -10 | -9% | -5% | 1% | 24µM*
CC1CCCC(NC(=O)COC(=O)c2ccc(N(C)C)cc2)C1C (stereo unspecified) | 4% | 0 | -1% | 1% | ? | -1%
O=C1OC2(c3cc(I)c(O)c(I)c3Oc3c2cc(I)c(O)c3I)c2c(Cl)c(Cl)c(Cl)c(Cl)c21 | 5µM* | . | 3.2µM* | . | . | .
Cc1c(CCCC(=O)O)sc(N)c1C(=O)c1cccc(C(F)(F)F)c1 | 89µM* | . | . | 3% | 4% | .
CCOC(=O)CCn1nc(C)c2c(C)n(-c3ccccc3)nc2c1=O | 3% | . | 0% | . | . | .
Cc1c(C(=O)Nc2c3c(nn2C(C)(C)C)CS(=O)(=O)C3)cccc1[N+](=O)[O-] | ? | -3 | -5% | 21% | 0% | 7.5µM*
COC(=O)c1ccc(-n2c(C)cc(C(=O)CCl)c2C)cc1 | 79µM* | 1 | -10% | ? | 10% | ?
CC(C)(C)c1ccc(C(=O)NC(=S)NNC(=O)COc2ccccc2)cc1 | -6% | ? | -10% | 25% | 6% | ?
CCc1cccc(OCCCCNCCO)c1 | 0% | 5 | -6% | 21% | 3% | 27µM*
O=C(NCc1ccc(Cl)cc1)c1cnccn1 | 8% | 0 | -2% | 13% | -1% | 0%
O=C(CSc1ccc(Cl)cc1)Nn1cnnc1 | 71µM* | . | -2% | 24% | -3% | 11µM*
CC(=O)Nc1ccc(SCC(Cc2ccccc2)N2CCN(CC(C)C)CCC2=O)cc1 (stereo unspecified) | -25% | . | . | . | . | .
SMILES | VDR inh | PI5P4Ka inh | KAT2A inh | Rango dissoc inh | Rango complex inh | PLK1 PBD block
Cc1nn(-c2ccccc2)c(OC(=O)C(C)C)c1Sc1ccccc1 | 71µM* | . | 3% | . | . | .
CCN(C(=O)COc1ccccc1[N+](=O)[O-])C1CCS(=O)(=O)C1 (stereo unspecified) | 2% | -4 | 2% | 25% | 0% | 7%
COC(=O)c1c(Oc2ccc(C(C)=O)cc2)nnc(-c2ccccc2)c1-c1ccccc1 | 18% | . | -18% | . | . | .
Cc1cc(C(=O)COC(=O)c2ccco2)c(C)n1Cc1ccco1 | -13% | -55* | -6% | -9% | -2% | -19%
O=c1c(-c2ccnn2-c2ccc(F)cc2)cnc2n1CCS2 | -1% | -2 | 4% | 21% | -3% | -5%
O=C(NCc1ccc(F)cc1)C1CCN(S(=O)(=O)N2CCCC2)CC1 | ? | -25 | -10% | -5% | -3% | 12µM*
COc1cc(NC(=O)c2cccc(Cl)c2)c(OC)cc1NC(=O)CN1CCCCC1 | -25% | 0 | -3% | -22% | ? | 30µM*
O=C(COC(=O)CNC(=O)C1CCCCC1)NC1CC1 | 5% | . | . | . | . | .
Cc1ccc(S(=O)(=O)NNc2nc3ccccc3nc2C(F)(F)F)cc1 | ? | -21 | -2% | 1% | 0% | 8.4µM*
CC(=O)N1c2ccc(S(=O)(=O)N3CCC(C(=O)Nc4ncccc4C)CC3)cc2CC1C (stereo unspecified) | -15% | 18 | -3% | 13% | 0% | -22%
Cc1ccc2c(c1)c1c(c(=O)n(-c3cccc(Cl)c3)c(=O)n1C)n2C | 1% | . | -1% | . | . | .
O=S(=O)(c1cccc(F)c1)N1CCN(c2nc(-c3cccs3)nc3ccccc23)CC1 | -15% | . | . | . | . | .
COc1ccc(OC)c(CNC(=O)CCCn2nc(C)c3c(C)n(-c4ccc(C)cc4)nc3c2=O)c1 | -2% | . | 0% | . | . | .
COC(=O)c1cc(C(=O)Nc2nnc(CC(C)(C)C)s2)cc([N+](=O)[O-])c1 | -15% | -7 | -2% | -4% | -4% | 19µM*
COc1ccc2c(c1)C=C(C(=O)OCc1cccnc1)CO2 | 9% | ? | -11% | ? | ? | 27µM*
CCCn1ccc2c(OCC(=O)NCc3ccccc3Cl)cccc2c1=O | 9% | . | -7% | . | . | .
Cn1ncc2c(N3CCN(c4ccccc4Cl)CC3)ncnc21 | 15% | . | 10% | . | . | .
N#C/C(=C/c1ccc(-c2ccc(S(N)(=O)=O)cc2)o1)c1nc2ccccc2s1 | -4% | -53* | 58% | ? | ? | 54%
CC(C)c1ccc(NC(=O)c2cc3c(=O)[nH]c4ccccc4c3n2C)cc1 | -24% | . | 0% | . | . | .
COc1ccc(S(=O)(=O)n2nc(C)c(S(=O)(=O)N3CCC(C)CC3)c2C)cc1C | 3% | . | 0% | . | . | .
O=C1CSC(=S)N1/N=C/c1cc(Br)c(O)c(Br)c1 | ? | -106* | -27% | ? | ? | 79%
